High-throughput results (PubChem)
MOR-DOR inv ag – inverse agonists of human mu-delta opioid receptor heterodimerization | hit rate 0.21% among 340,000 | inhibition, % at 9.3 µM | P35372+P41143 | cell-based MOR-DOR heterodimer luminescence, inverse agonism; in the data active means inhibition above about 22%, passing the limit was not always enough
HTR5A ag ctr – counter-screen for OPRM1-OPRD1 agonists: human HTR5A agonism | HTR5A agonist assay, luminescence, cell-based | activation, % at 9.3 µM | hit rate 0.61% among 340,000 | AID 504692; in the data active means activation mostly above about 9.5%, no sharp cut-off; inactive means mostly below about 7.6%
Target sequence (P47898 whole entry, looked up): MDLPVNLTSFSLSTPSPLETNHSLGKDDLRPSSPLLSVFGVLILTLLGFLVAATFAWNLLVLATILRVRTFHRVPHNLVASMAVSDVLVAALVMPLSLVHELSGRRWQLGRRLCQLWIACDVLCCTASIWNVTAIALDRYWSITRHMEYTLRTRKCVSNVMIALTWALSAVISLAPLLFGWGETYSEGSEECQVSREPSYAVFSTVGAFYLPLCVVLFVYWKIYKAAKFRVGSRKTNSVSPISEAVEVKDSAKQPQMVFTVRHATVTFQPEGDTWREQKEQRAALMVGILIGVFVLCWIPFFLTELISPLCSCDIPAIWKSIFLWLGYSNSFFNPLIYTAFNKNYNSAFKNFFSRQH
HTR5A inv ctr – counter-screen for OPRM1-OPRD1 inverse agonists: human HTR5A inverse agonism. P47898. HTR5A cell line, luminescence. inhibition, % at 9.3 µM. hit rate 0.083% among 340,000; in the data active means inhibition mostly above about 23%, no sharp cut-off; inactive means mostly below about 18%
MOR-DOR ag-1 – OPRM1-OPRD1 heterodimerization agonism. P35372+P41143. cells, luminescence. activation, % at 9.3 µM. hit rate 0.3% among 340,000. AID 504326
MOR-DOR ag-2 – promotes OPRM1-OPRD1 heterodimerization in HTR5A counter-screen; shares compounds with HTR5A ag ctr; U2OS counter-screen cells, complementation luminescence, 3 h; activation, % at 9.3 µM; hit rate 13% among 800
HTR5A ag conf – confirmation of human HTR5A agonists. HTR5A agonist cell assay, luminescence. activation, % at 9.3 µM. shares compounds with HTR5A ag ctr. hit rate 17% among 800. AID 504915; in the data active means activation above about 17%
Of the large screens only hits and unclear results are named; the others gave an inactive call (follow-up assays come after a bar, where shown); ! = a repeat was not active. An excerpt weighted towards active compounds, which were near 1.1% of everything screened. Unless noted, no stated cut-off is given here; in the data, active means activation above about 18%; inactive means the rest.

C=CCOc1ccc(/C=C/C(=O)OCc2csc(CC(=O)Nc3ccccc3C)n2)cc1	HTR5A ag ctr 20 | MOR-DOR ag-2 33 | HTR5A ag conf inactive
CCCn1c(CCC(=O)O)nc2cc(S(N)(=O)=O)ccc21	none
NC1=C(Cl)C(=O)c2ccccc2C1=O	none
C/C(=N/NS(=O)(=O)c1ccc(C)cc1C)c1ccc2c(c1)OCO2	HTR5A ag ctr 20 | MOR-DOR ag-2 inactive | HTR5A ag conf inactive
COc1cc(CC(NC(C)=O)C(=O)NC2CCN(c3nc(OC)nc(OC)n3)CC2)cc(OC)c1 (centres undefined)	none
Cc1cccc(C(=O)O/N=C2\CCSc3ccc(C)cc32)c1	HTR5A ag ctr 15 | MOR-DOR ag-2 inactive | HTR5A ag conf 41
Cc1cc(C)c(S(=O)(=O)N2CCN(c3ccccn3)CC2)c(C)c1	none
CN1CCC(N(C)C(=O)c2sc3cc(F)ccc3c2Cl)CC1	none
O=C(NCCn1cccn1)C1CCC(=O)N(CC2CCCCC2)C1 (centres undefined)	HTR5A ag ctr 25 | MOR-DOR ag-2 inactive | HTR5A ag conf inactive
COc1cccc(C2N(Cc3ccccc3)C(=O)C2(F)F)c1OC (centres undefined)	HTR5A ag ctr 16 | MOR-DOR ag-2 inactive | HTR5A ag conf inactive
O=C(NN=Cc1ccc(N2CCOCC2)s1)c1ccc([N+](=O)[O-])cc1	none
O=C(NCCc1ccc(Cl)cc1)C1CCC(=O)N1Cc1ccc(F)cc1 (centres undefined)	HTR5A ag ctr 17 | MOR-DOR ag-2 inactive | HTR5A ag conf inactive
O=C(NCc1ccccc1)c1ccc(F)c(F)c1	HTR5A ag ctr 14 | MOR-DOR ag-2 inactive | HTR5A ag conf inactive
COc1ccc(CCNS(=O)(=O)c2ccc(OC)c(OC)c2)cc1OC	HTR5A ag ctr 17 | MOR-DOR ag-2 inactive | HTR5A ag conf inactive
Cc1cccc(S(=O)(=O)Nc2ccc(-c3cn4ccccc4n3)cc2)c1	none
O=c1[nH]cnc(O)c1C(c1ccc2c(c1)OCO2)c1c(O)nc[nH]c1=O	HTR5A ag ctr 17 | MOR-DOR ag-2 inactive | HTR5A ag conf inactive
Cc1ccc(C(=O)CNc2ccccc2C)cc1	none
Fc1ccc(C(c2nnnn2C2CCCC2)N2CCN(Cc3ccccc3)CC2)cc1 (centres undefined)	HTR5A ag ctr 18 | MOR-DOR ag-2 inactive | HTR5A ag conf inactive
O=C(C1CCN(S(=O)(=O)c2ccc3c(c2)OCCO3)CC1)N1CCc2ccccc21	HTR5A ag ctr 33 | MOR-DOR ag-2 inactive | HTR5A ag conf 23
CCOC(=O)N1CCc2c(sc(NC(=O)C3COc4ccccc4O3)c2C(N)=O)C1 (centres undefined)	HTR5A ag ctr 44 | MOR-DOR ag-2 inactive | HTR5A ag conf 60
Cc1ccc(C(=O)c2c3ccc([N+](=O)[O-])cc3[n+]([O-])n2CCCC(N)=O)cc1	HTR5A ag ctr 17 | MOR-DOR ag-2 inactive | HTR5A ag conf inactive
CC(=O)N1CCN(c2ncnc3sc(-c4ccccc4)cc23)CC1	none
COc1ccc(C(=O)C(CCCCC(CN(C)C)C(=O)c2ccc(OC)cc2)CN(C)C)cc1 (centres undefined)	none
O=C1OC(c2ccccc2)(c2ccc(O)cc2)c2ccccc21 (centres undefined)	HTR5A ag ctr 22 | MOR-DOR ag-2 inactive | HTR5A ag conf inactive
O=C(Nc1ccc(F)c(F)c1)C1CCN(S(=O)(=O)c2cccc3nonc23)CC1	HTR5A ag ctr 17 | MOR-DOR ag-2 inactive | HTR5A ag conf inactive
O=C(N/N=C/c1c[nH]c2ccccc12)c1cc(Cl)ccc1O	none
CN1CCN(c2ccc(NC(=O)COc3ccc4ccccc4c3)cc2)CC1	none
COc1ccc(NC(=O)Nc2cccc3c2O[C@H](CN(C)S(=O)(=O)c2ccc(OC)cc2)[C@@H](C)CN([C@H](C)CO)C3=O)cc1	none
O=C(Nc1nnc(SCc2ccc(Cl)cc2)s1)C1CCCO1 (centres undefined)	HTR5A ag ctr 21 | MOR-DOR ag-2 inactive | HTR5A ag conf inactive
C=CCOc1cccc(/C=C/c2nc3ccccc3c(=O)[nH]2)c1	none
COC(=O)c1ccc(CSc2nnc(NC(=O)C3CCCO3)s2)cc1 (centres undefined)	none
C=CCN1CCc2c(cc(O)c(O)c2Cl)C(c2ccccc2)C1 (centres undefined)	HTR5A ag ctr 26 | MOR-DOR ag-2 inactive | HTR5A ag conf inactive
COc1ccc(S(=O)(=O)O/N=C2\CCSc3ccc(C)cc32)cc1	none
O=C1C=C(O)c2cccc3cccc1c23	none
O=C(NCc1ccccn1)Nc1cccc(F)c1	none
O=C(CSc1nnc(-c2ccc(Cl)cc2)n1-c1ccc(Cl)cc1)N/N=C/c1ccco1	none
COc1ccccc1OCC(=O)Nc1ccc(NC(=O)COc2ccccc2OC)cc1	HTR5A ag ctr 24 | MOR-DOR ag-2 inactive | HTR5A ag conf inactive
CCCCCCCCCCCCCCCC[n+]1ccc(/C=N/O)cc1	HTR5A ag ctr 26 | MOR-DOR ag-2 inactive | HTR5A ag conf inactive
CC(=O)Nc1nc(-c2cccs2)cs1	none
O=C(N/N=C/c1c[nH]c2ccccc12)c1cc(-c2ccccc2)n[nH]1	none
CCN1CCc2c(sc(NC(=O)C3COc4ccccc4O3)c2C(N)=O)C1 (centres undefined)	HTR5A ag ctr 15 | MOR-DOR ag-2 inactive | HTR5A ag conf inactive
Oc1ccc(N2CCN(c3ncnc4sc(-c5ccccc5)cc34)CC2)cc1	HTR5A ag ctr 26 | MOR-DOR ag-2 inactive | HTR5A ag conf inactive
CCCCN(C(=O)c1cccc(-n2cccc2)c1)c1c(N)n(Cc2ccccc2)c(=O)[nH]c1=O	none
O=C(NNC(=S)Nc1ccccc1)c1cccc(Br)c1	HTR5A ag ctr 18 | MOR-DOR ag-2 inactive | HTR5A ag conf inactive
COc1ccc(NC(=O)NC2(C(=O)N3CCCC(C)C3)CCCCC2)cc1 (centres undefined)	none
C=CCN=c1sc(C(=O)OC)cc(=O)n1CC=C	none
CCOc1cc(N2CCOCC2)c(OCC)cc1NC(=O)c1cc(-c2ccco2)nc2ccccc12	HTR5A ag ctr 24 | MOR-DOR ag-2 96 | HTR5A ag conf inactive
Clc1ccc(C(c2nnnn2C2CCCC2)N2CCN(Cc3ccncc3)CC2)cc1 (centres undefined)	none
O=C(O)c1cc(-c2ccco2)nc2ccc(Br)cc12	HTR5A ag ctr 18! | MOR-DOR ag-2 42 | HTR5A ag conf inactive
O=C(CNc1ccccc1Cl)N/N=C1\CCCc2ccccc21	HTR5A ag ctr 21 | MOR-DOR ag-2 20 | HTR5A ag conf 36
COc1cccc(Nc2nc(CC(C)=O)ns2)c1	HTR5A ag ctr 19 | MOR-DOR ag-2 inactive | HTR5A ag conf inactive
CCCCn1c(N)c(N(CCOC)C(=O)C2CC(=O)N(c3ccc(CC)cc3)C2)c(=O)[nH]c1=O (centres undefined)	none
